Molecules are shown by their SMILES. Values joined by “and” are separate entries in the source; they are usually repeats but may differ in a detail not shown here. Identical values can stand only once. Results filed as inconclusive are left out. Entries that show only a call come without a potency. Some structures have more than one record in an assay (separate samples or runs), and their calls can disagree. Active and inactive are the calls of the source. Calls come from the whole dose curve; as a rule, active = well fitted cell-killing curve with a large enough effect in the repeat runs; inconclusive = weak or mixed curves, or effect the other way; inactive = flat fitted curve, though single readings scatter.
Potency is the fitted concentration of half-maximal effect.

A short description of the assay: qHTS RealTime-Glo MT Cell Viability Assay in HEK293 cells - 24 hour (AID 1224886). Note: nearly all actives have a fitted effect of over 50% in size. To be noted: RealTime-Glo luminescence; series mostly up to 76.8 µM. From the text: National Center for Advancing Translational Sciences [NCATS]
NIH Chemical Genomics Center [NCGC]
U.S. Environmental Protection Agency [EPA]
National Institutes of Environmental Health Sciences [NIEHS]
National Toxicology Program [NTP]
U.S. Food and Drug Administration [FDA]
Measure of cell viability is critical in the cell-base assay. Analysis of cell viability is necessary for the characterization of cell responses to cytotoxic drugs and environmental stress. A RealTime-Glo MT Cell Viability Assay to monitor cell viability in real time of continues cell culture during 40 hours of compound treatment was used to screen Tox21 10K library compounds in Hek293 cells. The RealTime-Glo MT Cell Viability Assay is a nonlytic, homogeneous, bioluminescent method to measure cell viability in real time using a simple, plate-based method. The assay involves adding NanoLuc luciferase and a cell-permeant prosubstrate to cells in culture. Viable cells reduce the proprietary prosubstrate to generate a substrate for NanoLuc luciferase. This substrate diffuses from cells into the surrounding culture medium, where it is rapidly used by the NanoLuc Enzyme to produce a luminescent signal. The signal correlates with the number of viable cells, making the assay well suited for cytotoxicity studies.
Tox21 Assay Protocol Summary:
The mixture of Hek293 cell suspension and reagents were dispensed at 600cells/6 ul/well in 1536-well tissue culture treated black solid bottom plates using a Multidrop dispenser. After the assay plates were incubated at a 37 C/5% CO2 incubator for 5 hours, 23 nL of compounds dissolved in DMSO, positive and negative controls was transferred to the assay plate by a pintool work station. The plates were incubated at 37 C for 40 hours. The luminescence intensity were measured at 0h, 8h, 16h, 24h, 32h and 40h time points using ViewLux plate reader during compound treatment.
(Quantitative high-throughput screening tests each substance at several concentrations.)
`CN(C)CCCN1c2ccccc2Sc2ccc(Cl)cc21`: the Potency was 24.5 µM (active) and 23.9 µM (active). Take `Nc1cc([N+](=O)[O-])ccc1C(=O)O`: the Potency entry is “inactive”. As for `O=C(O)c1ccc(O)cc1`, the Potency result was “inactive”. Consider `CCOC(=O)C(C)Oc1ccc(Oc2cnc3cc(Cl)ccc3n2)cc1` (stereo not given), for which the Potency was 22.4 µM (active) and 36.4 µM (active).

Consider `CN(C)/N=N/c1nc[nH]c1C(N)=O`, for which the Potency entry is “inactive”.

For the compound `CCCCCCCCCCCCCO`, the Potency result is “inactive”.

As to `CC(=O)OC(C)C`, the Potency entry was “inactive”. `Nc1ccc(N)c(Cl)c1`: the Potency result is “inactive”. `O=Cc1ccccc1C=O`: the Potency entry is “inactive”. Consider `O=C(O)COCCN1CCN(C(c2ccccc2)c2ccc(Cl)cc2)CC1` (stereo not given), for which the Potency entry was “inactive”.

Take `CC/C(=C(/CC)c1ccc(O)cc1)c1ccc(O)cc1`: the Potency is 12.2 µM (active) and 27.5 µM (active). With `C=CC(C)(O)CCC=C(C)C` (stereo not given), the Potency result was “inactive”. The result for `CN(C)C` reads “inactive”. To `C=C[C@H]1CN2CC[C@H]1C[C@H]2[C@H](O)c1ccnc2ccc(OC)cc12` belongs “inactive”; to `CCCCCCCC/C=C\CCCCCCCC(=O)O`, “inactive”. As to `Nc1ccc(O)c(N)c1`, the Potency entry is “inactive”. For `Cc1ccc(C(C)(C)C)cc1`, the Potency entry is “inactive”. The result for `CCCCCCCCCCC(CO)CCCCCCCC` (stereo not given) reads “inactive”; that for `C[C@]12C=CC(=O)C=C1CC[C@H]1[C@@H]3C[C@@H](O)[C@](O)(C(=O)CO)[C@@]3(C)C[C@H](O)[C@@]12F`, “inactive”; that for `c1ccc2c(c1)ccc1ncccc12`, “inactive”. Regarding `C1CN(SSN2CCOCC2)CCO1`, the Potency entry is “inactive”. Turning to `C=C[Si](OCCOC)(OCCOC)OCCOC`, the Potency entry was “inactive”. The result for `Nc1ccc2c(c1)C(=O)c1ccccc1C2=O` reads “inactive”; that for `Cc1ccc(N)c([N+](=O)[O-])c1`, “inactive”; that for `FC(F)(F)C(Cl)Br` (stereo not given), “inactive”. To `COc1ccc(-c2coc3cc(O)cc(O)c3c2=O)cc1` belongs 44 µM (active). The result for `O=C1OC2(c3ccccc31)c1cc(I)c(O)c(I)c1Oc1c2cc(I)c(O)c1I` reads 49.1 µM (active) and inactive. `CCC(Cc1c(I)cc(I)c(N)c1I)C(=O)O` (stereo not given): the Potency result is “inactive”. With `COCCOCCOCCO`, the Potency result was “inactive”. With `CCC/C=C/C=O`, the Potency result was “inactive”. To `CC(=O)O[C@]1(C(C)=O)CC[C@H]2[C@@H]3C=C(Cl)C4=CC(=O)CC[C@]4(C)[C@H]3CC[C@@]21C` belongs 21.8 µM (active); to `NC[C@H](O)c1ccc(O)c(O)c1`, “inactive”. For the compound `CC(C)(C)c1cccc(C(C)(C)C)c1O`, the Potency is 24 µM (active) and inactive. Turning to `NCCS(=O)(=O)O`, the Potency result was “inactive”. Consider `COc1cc([C@H]2Oc3cc([C@H]4Oc5cc(O)cc(O)c5C(=O)[C@@H]4O)ccc3O[C@@H]2CO)ccc1O`, for which the Potency result is “inactive”. As for `CN1CCOCC1`, the Potency result was “inactive”.

As for `CCCCCC=O`, the Potency result was “inactive”. `CC(C)[C@@H]1CC[C@@H](C)CC1=O`: the Potency entry was “inactive”.

Turning to `CC1(C)C(C=C(Cl)Cl)C1C(=O)OCc1cccc(Oc2ccccc2)c1` (stereo not given), the Potency result was “inactive”. Regarding `CC1=CC(C)(C)Nc2ccccc21`, the Potency result is “inactive”.

The values are drawn from PubChem BioAssay (Tox21).
